C diff HTS: inhibitors of Clostridium difficile growth | AID 1259249 | Clostridium difficile clinical isolate growth, OD600, 24 h; stronger effect = lower value | 86,000 tested, 0.25% active | growth activity, negative = inhibition, % at 16 µg/mL (by protocol);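 active means mean growth activity at or below -80% and every replicate also at or below -80%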
Pf Dd2 growth: blocks growth of Plasmodium falciparum Dd2 parasites; P. falciparum Dd2 growth, SYBR Green, 72 h; stronger effect = lower value; activity change, % at 10 µM; 94,000 tested, 2.3% active; AID 1159554; in the data active means activity change below about -80%
Hits are given with their value; ! = repeats disagree. In the library only some 2.3% were active in any assay of this set; here they are far more common.

Screening C[C@H](CO)N1C[C@H](C)[C@@H](CN(C)C(=O)Nc2ccc(C(F)(F)F)cc2)Oc2ccc(NC(=O)CCN3CCOCC3)cc2CC1=O returned C diff HTS inactive and Pf Dd2 growth inactive.
Screening O=C(C[C@@H]1C[C@H]2c3cc(NC(=O)c4cccnc4)ccc3O[C@H]2[C@H](CO)O1)NCC1CC1 returned C diff HTS inactive and Pf Dd2 growth inactive.
C[C@@H]1CN([C@@H](C)CO)C(=O)Cc2cc(NC(=O)Nc3ccc4c(c3)OCO4)ccc2O[C@@H]1CN(C)C(=O)Nc1cccc2ccccc12 was read as C diff HTS inactive and Pf Dd2 growth inactive.
For C[C@@H]1CCCCO[C@@H](CN(C)C)[C@@H](C)CN([C@@H](C)CO)C(=O)c2cc(NC(=O)Nc3cccc4ccccc34)ccc2O1 the results were C diff HTS inactive.
`COc1ccccc1C#Cc1ccc2c(c1)O[C@H](CN(C)Cc1cncnc1)[C@H](C)CN([C@H](C)CO)S2(=O)=O` gave C diff HTS inactive and Pf Dd2 growth inactive.
Screening C[C@@H]1CN([C@H](C)CO)C(=O)c2cc(C#CCN(C)C)cnc2O[C@H]1CN(C)S(=O)(=O)c1ccccc1 returned C diff HTS inactive and Pf Dd2 growth inactive.
Screening C[C@H]1CN([C@@H](C)CO)C(=O)c2cc(NC(=O)Nc3cccc4ccccc34)ccc2O[C@H]1CN(C)C(=O)Nc1ccc(C(F)(F)F)cc1 returned C diff HTS inactive and Pf Dd2 growth -91.2.
Screening O=C(C[C@H]1CC[C@H]2[C@@H](COC[C@H](O)CN2C(=O)Nc2ccc(Cl)c(Cl)c2)O1)NCc1ccc(F)cc1 returned C diff HTS -94 and Pf Dd2 growth inactive.
For C[C@H]1CN([C@@H](C)CO)C(=O)c2cc(NC(=O)Nc3ccc(F)cc3)ccc2O[C@@H]1CN(C)C(=O)Nc1cccc2ccccc12 the results were C diff HTS inactive and Pf Dd2 growth inactive.
O=C(c1cccnc1)N1CC2(C1)[C@@H](c1ccccc1)[C@@H](CO)N2C(=O)CC1CC1 was read as C diff HTS inactive and Pf Dd2 growth -87.
For Cc1ccc(S(=O)(=O)Nc2ccc3c(c2)C(=O)N([C@@H](C)CO)C[C@H](C)[C@H](CN(C)S(=O)(=O)c2ccc(Cl)cc2)OCCCC[C@@H](C)O3)cc1 the results were C diff HTS inactive and Pf Dd2 growth -86.
For C[C@H]1CN([C@@H](C)CO)C(=O)c2cc(NC(=O)c3ccncc3)ccc2O[C@@H]1CN(C)Cc1ccc(C(=O)Nc2ccccc2N)cc1 the results were C diff HTS inactive and Pf Dd2 growth -86.
`O=C(CC1CC1)N1CC(=O)N2[C@H](CO)[C@@H](c3ccc(-c4cccnc4)cc3)[C@@H]2C1` gave C diff HTS inactive and Pf Dd2 growth inactive.
For C[C@H](CO)N1C[C@H](C)[C@@H](CN(C)C(=O)Nc2cccc3ccccc23)Oc2ccc(NC(=O)Cc3cn(C)c4ccccc34)cc2C1=O the results were Pf Dd2 growth -87.4.
For C[C@@H]1CCCCO[C@@H](CN(C)S(C)(=O)=O)[C@H](C)CN([C@@H](C)CO)C(=O)c2cc(NC(=O)Nc3ccccc3)ccc2O1 the results were C diff HTS inactive and Pf Dd2 growth inactive.
CCCN(C)C[C@H]1OCCCC[C@@H](C)Oc2ccc(NC(=O)c3ccccc3)cc2C(=O)N([C@@H](C)CO)C[C@H]1C was read as C diff HTS inactive and Pf Dd2 growth -91.
For C[C@@H]1CCCCO[C@@H](CN(C)Cc2ccc(C(=O)Nc3ccccc3N)cc2)[C@@H](C)CN([C@H](C)CO)C(=O)c2cc(NC(=O)Cc3ccccc3)ccc2O1 the results were C diff HTS inactive and Pf Dd2 growth -84.
Screening COc1ccc(C#Cc2ccc([C@@H]3[C@H](CO)N4CCCCN(Cc5ccccc5F)C[C@@H]34)cc2)cc1 returned C diff HTS -96.6 and Pf Dd2 growth -82.3.
`C[C@@H]1CN([C@H](C)CO)C(=O)c2cc(NC(=O)Nc3cccc4ccccc34)ccc2O[C@H]1CN(C)C(=O)Nc1ccc(C(F)(F)F)cc1` gave C diff HTS inactive and Pf Dd2 growth inactive.
For C/C=C/c1ccc([C@H]2[C@@H](CO)N(CC3CCCC3)C23CN(C(=O)CC2CC2)C3)cc1 the results were C diff HTS inactive and Pf Dd2 growth -87.
For C/C=C/c1ccc([C@H]2[C@@H](CN(C)C(=O)c3ccccn3)N(C(C)=O)[C@H]2CO)cc1 the results were C diff HTS inactive and Pf Dd2 growth inactive.
CN1C(=O)c2cc(NC(=O)c3cccc(F)c3)ccc2OC[C@@H]2O[C@H](CC(=O)NCC3CC3)CC[C@@H]21 was read as C diff HTS inactive and Pf Dd2 growth inactive.
CO[C@H]1CN(C)C(=O)c2ccc(NC(=O)C3CC3)cc2OC[C@H](C)N(Cc2ccncc2)C[C@H]1C was read as Pf Dd2 growth inactive.
Screening C[C@@H]1CCCCO[C@@H](CN(C)S(=O)(=O)c2ccc(F)cc2)[C@H](C)CN([C@H](C)CO)C(=O)c2cc(NC(=O)NC3CCCCC3)ccc2O1 returned C diff HTS inactive and Pf Dd2 growth inactive.

Screening results: PubChem BioAssay, Broad Institute
